# Records with an inconclusive call do not appear. The source made the active and inactive calls. Calls follow the shape of the dose curve; as a rule, active = well fitted curve in the direction sought with a large enough effect; inconclusive = small, poorly fitted or top-dose-only effect, or another doubt; inactive = no such curve, though single readings can be large or run the other way.
# Test: qHTS Assay for Compounds Blocking the Interaction Between CBF-beta and RUNX1 for the Treatment of Acute Myeloid Leukemia: SAR for Probe with Orthogonal Assay
# Settings: ME-1 cells viability, ATPlite luminescence, 48 h; series mostly up to 82.4 µM
# Description: NIH Chemical Genomics Center [NCGC] NIH Molecular Libraries Probe Production centers Network [MLPCN] MLPCN Grant: X01MH083259-01 Assay Submitter (PI): Paul Liu NCGC Assay Overview: Core Binding Factor (CBF) abnormalities are associated with 20-25% of all acute myeloid leukemias (AML), of which 5-10% are further sub classified as acute myelomonocytic leukemia with eosinophilia, also known as M4Eo in the FAB classification scheme. This subtype of leukemia is usually associated with chromosome 16 inversion (p13:q22). Chromosome 16 inversion results in formation of the fusion oncogene CBFB-MYH11, which encodes the fusion protein CBF-beta-SMMHC. […] It has been hypothesized that the interference of CBF-beta and RUNX1 binding could have therapeutic implications for patients with CBF mediated leukemias. We developed a CBF-beta and RUNX1 binding assay in AlphaScreenTM format and optimized it for high throughput screening to search for inhibitors. The goal of this project is to screen MLPCN's compound collection (MLSMR) for identifying the inhibitors of the interaction between CBF-beta and RUNX1 proteins as research probes. If these probes work well in the animal models, the ultimate goal of this project is to development a new drug treatment for this disease. This assay can not be used to assess how apparent inhibitors interfere with protein binding, and whether inhibitors specifically bind to either protein. Disruption of this protein-protein interaction, through any mechanism, is the intended target activity. The present data set was run to confirm the activity of hits from the primary screen using an orthogonal assay technology for measuring protein-protein interaction disruption.
# NCGC Assay protocol: ME-1 suspension cells were grown in T225 flasks to 80% density under a standard cell culture condition (ATCC) using Dulbecco's Modified Eagle Medium (DMEM) + 10% fetal bovine serum, harvested in OPTI-MEM (phenol free) + 10% FBS. Seeded at 500 cells/well in 5uL medium into 1536-well white solid-bottom plates using Multidrop Combi dispenser, and incubated the plates at 37 C with 5% CO2 and 95% humidity for 2 hours prior to pinning compound. Subsequently, 23 nL/well compound solutions or DMSO controls were dispensed to the assay plates via a pintool workstation. Plates were then transferred to 37 C with 5% CO2 and 95% humidity for 48 hours, and then ATP content was measured following the addition of 4uL/well of ATPlite reagent and a 20 min incubation on a ViewLux plate reader. Keywords: MLSMR, MLPCN, NIH Roadmap, qHTS, NCGC, Core binding factor, CBF, CBF-beta, Acute myeloid leukemia
row,Compound,outcome
1,O=C(c1ccc[nH]1)c1cc(Cl)ccc1NC(=O)[C@@H]1CCCN1,inactive
2,N[C@@H](Cc1ccccc1)C(=O)Nc1ccc(Cl)cc1C(=O)c1ccc[nH]1,inactive
3,N[C@H](Cc1ccccc1)C(=O)Nc1ccc(Cl)cc1C(=O)c1ccc[nH]1,inactive
4,CC(C)(N)C(=O)Nc1ccc(Cl)cc1C(=O)c1ccc[nH]1,inactive
5,CNCc1nc(-c2ccc[nH]2)c2cc(Cl)ccc2n1,inactive
6,N[C@@H](CC(=O)O)C(=O)Nc1ccc(Cl)cc1C(=O)c1ccc[nH]1,inactive
7,NCCCC(=O)Nc1ccc(Cl)cc1C(=O)c1ccc[nH]1,inactive
8,C[C@H](N)C(=O)Nc1ccc(Cl)cc1C(=O)c1ccc[nH]1,inactive
9,CCC(=O)Nc1ccc(Cl)cc1C(=O)c1ccc[nH]1,inactive
10,NC(=O)C[C@H](N)C(=O)Nc1ccc(Cl)cc1C(=O)c1ccc[nH]1,inactive
11,C[C@@H](N)C(=O)Nc1ccc(Cl)cc1C(=O)c1ccc[nH]1,inactive
12,N[C@@H](CO)C(=O)Nc1ccc(Cl)cc1C(=O)c1ccc[nH]1,inactive
13,CC(C)[C@H](N)C(=O)Nc1ccc(Cl)cc1C(=O)c1ccc[nH]1,inactive
14,CC(=O)Nc1ccc(Cl)cc1C(=O)c1ccc[nH]1,inactive
15,CCc1sc(N)nc1-c1ccc(OC)cc1,inactive
16,NCC(=O)Nc1ccc(Cl)cc1C(=O)c1ccc[nH]1,inactive
17,NCCCCC(=O)Nc1ccc(Cl)cc1C(=O)c1ccc[nH]1,inactive
18,NC(N)=NCCC[C@H](N)C(=O)Nc1ccc(Cl)cc1C(=O)c1ccc[nH]1,inactive
19,NCCCC[C@H](N)C(=O)Nc1ccc(Cl)cc1C(=O)c1ccc[nH]1,inactive
20,CN(C)CC(=O)Nc1ccc(Cl)cc1C(=O)c1ccc[nH]1,inactive
21,N[C@H](C(=O)Nc1ccc(Cl)cc1C(=O)c1ccc[nH]1)c1ccccc1,inactive
22,N[C@@H](CCC(=O)O)C(=O)Nc1ccc(Cl)cc1C(=O)c1ccc[nH]1,inactive
23,Nc1ccc(Cl)cc1C(=O)c1ccc[nH]1,inactive
24,CNCC(=O)Nc1ccc(Cl)cc1C(=O)c1ccc[nH]1,inactive
25,NCCC(=O)Nc1ccc(Cl)cc1C(=O)c1ccc[nH]1,inactive

# Source: PubChem BioAssay AID504378 (National Center for Advancing Translational Sciences (NCATS), 2011)
